Assay outcomes from PubChem BioAssay.
TDP1 cell noCPT: qHTS for Inhibitors of human tyrosyl-DNA phosphodiesterase 1 (TDP1): qHTS in cells in absence of CPT; DT40 Tdp1-/- hTDP1 cells, no CPT, ATP luminescence, 48 h; 420,000 compounds, 15% hits; Potency, µM (top dose mostly 46.2 µM), for inactives: at the highest dose activity change, negative = growth inhibition, usual class: inhibitors; AID 686978, 2013; further: on the % scale 0 is the no-effect control and ±100 the full control effect; nearly all actives have a fitted effect of over 55% in size
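DT40 Tdp1-/-;hTDP1 cells, no CPT (DMSO vehicle only), 400 cells/well; compounds pin-transferred; ≥48 hr, 37 °C; CellTiter-Glo 30 min RT dark, luminescence read.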
TDP1 cell CPT: growth inhibition of DT40 Tdp1-/-;hTDP1 cells with camptothecin (screen for TDP1 inhibitors). chicken DT40 Tdp1-/-;hTDP1 cells + 20 nM CPT, ATP luminescence, 48 h. Potency, µM (highest dose often 46.2 µM), for inactives: at the highest dose activity change, negative = growth inhibition, most hits filed as inhibitors. 420,000 compounds, 12% hits; further: on the % scale 0 is the no-effect control and ±100 the full control effect; nearly all actives have a fitted effect of over 55% in size
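Chicken DT40 Tdp1-/- cells stably complemented with human TDP1 were seeded at 400 cells/well in medium containing 20 nM camptothecin, exposed to pin-transferred compounds, and grown at 37 °C for at least 48 hr. Viability was read as ATP luminescence.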
TDP1 inh: inhibitors of human tyrosyl-DNA phosphodiesterase TDP1; recombinant TDP1, AlphaScreen DNA substrate cleavage; Potency, µM (titrated, usually from 130 µM), without a hit: at the highest dose activity change, negative = inhibition, most hits filed as inhibitors; 350,000 compounds, 0.28% hits; AID 485290; further: on the % scale 0 is the no-effect control and ±100 the full control effect; nearly all actives have a fitted effect of over 40% in size
Target sequence (Q9NUW8 whole entry, looked up): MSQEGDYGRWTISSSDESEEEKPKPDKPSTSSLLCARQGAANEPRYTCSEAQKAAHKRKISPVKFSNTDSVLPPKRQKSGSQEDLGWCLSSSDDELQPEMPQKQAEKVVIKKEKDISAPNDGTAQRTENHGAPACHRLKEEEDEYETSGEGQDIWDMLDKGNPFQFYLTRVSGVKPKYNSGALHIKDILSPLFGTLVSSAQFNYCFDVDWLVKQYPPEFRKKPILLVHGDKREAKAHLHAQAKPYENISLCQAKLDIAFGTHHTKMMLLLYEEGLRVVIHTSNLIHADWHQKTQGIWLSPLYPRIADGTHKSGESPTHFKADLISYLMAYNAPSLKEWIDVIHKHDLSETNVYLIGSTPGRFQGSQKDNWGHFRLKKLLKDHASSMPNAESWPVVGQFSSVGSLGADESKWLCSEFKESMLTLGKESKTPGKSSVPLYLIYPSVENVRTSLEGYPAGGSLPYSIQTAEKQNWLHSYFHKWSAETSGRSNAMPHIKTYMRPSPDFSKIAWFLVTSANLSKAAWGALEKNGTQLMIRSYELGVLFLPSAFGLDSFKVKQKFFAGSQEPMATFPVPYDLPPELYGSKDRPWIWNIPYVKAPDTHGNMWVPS
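AlphaScreen read-out: signal falls as enzyme removes the 3' tyrosine-FITC from a 5'-biotinylated DNA oligo (15 nM, 5 min, RT). Enzyme was E. coli-made recombinant Tdp1 at 1 nM, exposed to compound for 15 min beforehand; beads 10 ug/ml, 10 min.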
ClpP mod: qHTS Assay for Activators of ClpP | ATP-dependent Clp protease proteolytic subunit (Bacillus subtilis (strain 168)), P80244 | purified B. subtilis ClpP, FRET peptide cleavage, 20 min | Potency, µM (top dose mostly 57.5 µM), inactives show at the highest dose activity change, negative = active | 340,000 compounds, 1.9% hits; active means well fitted falling curve with a large enough effect; inconclusive means small, poorly fitted or top-dose-only effect; inactive means no such curve, though single readings can be large or run the other way; further: the source files actives as falling curves though it sought activators and does not explain the sign; nearly all actives have a fitted effect of over 65% in size
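Purified B. subtilis ClpP, 10 microg/mL final in Tris/HCl pH8 with KCl, BSA, glycerol and Tween-20, cleaved an Abz/nitrotyrosine-quenched decapeptide. Fluorescence (ex 320, em 430) was read at 0 and 20 min at room temperature. Delta was normalized to 5.8 microM ADEP and DMSO/no-enzyme controls.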
* hit, by the source's call; ? = inconclusive; · = not tested or not shown; [ ] = remark or other dose. Most compounds without a hit are left out; they make up all but 17% or so of the library. Unless noted, the call rests on the fitted dose curve; in most records, active means well fitted curve in the direction sought with a large enough effect; inconclusive means small, poorly fitted or top-dose-only effect, or another doubt; inactive means no such curve, though single readings can be large; an effect the other way counts as inactive or inconclusive. Potency means the concentration at half of the fitted maximal effect.

SMILES	TDP1 cell noCPT	TDP1 cell CPT	TDP1 inh	ClpP mod
CCCn1c(=O)[nH]c(=O)c2c1nc(-c1ccc(OC(F)(F)C(F)C(F)(F)F)cc1)n2CCOC (stereo not given)	16µM*	?	3%	28µM*
CN1CCN(C(=O)CCN2C(=O)/C(=C\c3ccc(Cl)cc3Cl)SC2=S)CC1	12µM*	15µM*	4%	·
Clc1ccc(OCCCN2CCCCC2)c(Br)c1	?	?	-1%	-2%
O=C1CNC(=S)N1Cc1ccc(F)cc1	-17%	-9%	0%	1%
CCOC(=O)/C=c1/s/c(=C/c2ccc3cc(OC)ccc3c2)c(=O)n1CC(=O)NCc1ccc2c(c1)OCO2	9.2µM*	5.8µM*	·	·
CC(C)(C)CC(=O)Nc1nnc(C(F)(F)F)s1	-23%	-8%	-2%[56.1 µM]	-1%
O=C(Nc1cccc(Cl)c1)N1CCC(CO)(CCOc2ccccc2)CC1	?	?	5%	-2%
COc1cccc(CN2CCC3(CCC(CNC(=O)c4cc(C)nn4C)O3)CC2)c1OC (stereo not given)	-20%	4%[9.04 µM]	·	·
CCOc1ccc(C(=O)NN2C(=S)NC(C)(C)C=C2C)cc1	-4%	13%	·	0%
CCOC(=O)[C@]12CCC=C1N(Cc1cccc3ccccc13)C(=O)[C@H](CC(=O)NCCCOC)C2	15µM*	18µM*	·	-1%
CC1(C)CC(=O)C2=C(C1)NC1=C(C(=O)c3ccccc31)C2c1ccc(Cl)cc1 (stereo not given)	?	?	-3%	-1%
COc1ccc(-c2cc(C(F)(F)F)nc(S(=O)(=O)CCCC(=O)Nc3cc(C)on3)n2)cc1OC	1.2µM*	0.73µM*	5%	·
COc1ccccc1CCNC(=O)C(=O)NCC(c1cccnc1)N1CCN(c2ccccc2)CC1 (stereo not given)	12µM*	12µM*	6%	0%
CCN1CCN(CCCOc2ccc(Cl)cc2Br)CC1	16µM*	?	5%	-2%
O=C1c2cccc3cccc(c23)C(=O)N1CCN1CCN(CC(O)COCc2ccc(Cl)cc2)CC1 (stereo not given)	15µM*	8.2µM*	3%	-12%
CCOC(=O)C1=C(C)N(C)C(=O)NC1c1ccccc1OC (stereo not given)	-29%	?	-3%	-1%
O=C1NC2(CCCCCC2)C(=O)N1Cc1ccccc1Cl	-14%	-3%	·	·
CCOC(=O)C1Sc2ccccc2NC1=O (stereo not given)	9%	4%	2%	·
COc1cccc(NC(=O)c2ccccc2NS(C)(=O)=O)c1	21µM*	?	5%	-15%
CCCCCCCCCCCCCCCC(=O)NCCCC(=O)O	·	·	5%	·
COc1ccccc1Cn1c(=S)[nH]c2ccc(Br)cc2c1=O	-8%	3%	·	·
CC(C)c1ccc(OCC(=O)NN2C(=O)c3ccccc3C2=O)c(Br)c1	0%	9%	·	0%
O=C(Nc1ccccc1-c1nc2ccccc2[nH]1)c1ccc(N2C(=O)CCC2=O)cc1	9.2µM*	?	0%	·
O=C(Nc1ccccc1-c1nc2ccccc2[nH]1)c1ccc(S(=O)(=O)N2CCCCC2)cc1	-26%	-23%	-1%	?
COc1ccc(Nc2nc(N3CCCCC3)nc3ccccc23)c(OC)c1	?	?	·	-14%
SMILES	TDP1 cell noCPT	TDP1 cell CPT	TDP1 inh	ClpP mod
O/N=C/c1ccc2cccc(OCc3ccccc3)c2n1	-2%	-4%	·	4%
CC(=O)NC(C)(c1ccccc1)c1nc(-c2cncnc2)cs1 (stereo not given)	-5%	-11%	·	2%
NC(=O)c1cc([N+](=O)[O-])ccc1NCc1ccccn1	-22%	?	1%	-3%
CC(C)[C@H](NC(=O)[C@@H]1Cc2ccccc2CN1C(=O)OC(C)(C)C)C(=O)NCc1ccco1	?	-4%	5%	·
COc1ccc(C(=O)NCC(c2cccnc2)N2CCc3ccccc3C2)cc1 (stereo not given)	21µM*	12µM*	4%	-2%
Cc1nnc(SCC(=O)N(C)c2ccccc2)n1-n1cccc1	28%	9%	1%	-1%
CCC1CCCCN1C(=O)CSc1nnc(-c2ccc(OC)c(OC)c2)o1 (stereo not given)	?	?	2%[12.3 µM]	-11%
Cc1ccc(-c2n[nH]c3c2C(c2ccccc2)N(c2ccc(C(=O)O)cc2)C3=O)cc1 (stereo not given)	19%	10%	·	·
COC(=O)c1ccc(COc2ccc3c4c(c(=O)oc3c2)CCC4)o1	-17%	-6%	7%	3.2µM*
CCOC(=O)C1CCCCN1Cc1ccc(OC)c(OC)c1 (stereo not given)	?	-10%	-14%	·
O=S(=O)(c1ccc(Cl)cc1)c1nc(-c2cccs2)oc1SCc1ccc(F)cc1	?	21µM*	0%	-11%
COc1ccc(F)cc1-c1cc(C(=O)NCc2ccc(C(F)(F)F)cc2)[nH]n1	16µM*	23µM*	·	?
Cc1ccc(NC(=O)Cn2c(=O)oc3cc(S(=O)(=O)N4CCCCC4)ccc32)c(C)c1	8.2µM*	6.5µM*	4%	1%
COc1ccc(C[C@H]2CN3C(=NC[C@@H]3Cc3ccc(O)cc3)N2C[C@H](C)NC(=O)c2ccc(C)c(Br)c2)cc1	21µM*	4.6µM*	·	-4%
Clc1ccccc1Cc1noc(CN2CCCCC2CCc2ccccn2)n1 (stereo not given)	?	?	2%	·
Cc1cc2[nH]c3c4ccccc4nc(C)c3c2cc1C	2.6µM*	3.7µM*	·	-7%
COc1ccc(CN2CCN(C(c3ccc(F)cc3)c3ccc(F)cc3)CC2)c(OC)c1OC	2.9µM*	2.6µM*	6%	1%
CC1(C(=O)Nc2ccc3[nH]ncc3c2)CCN1C(=O)CCc1ccccc1 (stereo not given)	?	?	·	0%
Cc1c(C)n(C(=O)CN2CCN(c3ccccn3)CC2)c2ccccc12	12µM*	?	3%	-15%
COc1ccc(S(=O)(=O)NC(C)C)cc1C(=O)N1CCOCC1	7%	2%	-2%	28µM*
N#Cc1ccc2[nH]cc(C3c4cc(F)ccc4C=C(c4ccsc4)N3c3ccc(C#CCCO)cc3)c2c1 (stereo not given)	18µM*	?	·	38%
Cc1ccc(C(C)C)c(OCC(=O)Nc2c(C(=O)c3ccccc3)oc3ccccc23)c1	?	-10%	-2%	-7%
COc1ccc(C2=NS(=O)(=O)N(C)C(C(=O)Nc3ccc(C(C)=O)cc3)=C2)cc1OC	12µM*	18µM*	5%	·
O=C(c1cnc(N2CCN(c3ncccn3)CC2)c2ccccc12)N1CCN(c2ccccn2)CC1	?	?	3%	-7%
Cc1sc(NC(=O)CS(=O)(=O)c2ccccc2)c(C(N)=O)c1C	-6%	?	-2%[0.505 µM]	28µM*
CCn1c(C)c(C2=CCN(S(=O)(=O)c3ccc(C)cc3)CC2)c2ccccc21	18µM*	?	4%	-13%
Cc1ccc(S(=O)(=O)N2CCN(c3nc(-n4c(=O)[nH]c5ccccc54)nc4ccccc34)CC2)cc1	13µM*	11µM*	·	-22%
